Nrf2 block = inhibitors of Nrf2 signaling | Potency, µM (series often up to 46 µM), hits mostly inhibitors | AID 504444 | 360,000 tested, 2.1% active | A549 ARE-Fluc reporter, luciferase luminescence, 18-24 h; note: nearly all actives have a fitted effect of over 60% in size
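A549 ARE_Fluc cells, 5000/well, 5% FBS OPTI-MEM; compounds in dose-response, 18-24 h at 37 °C/5% CO2; CellTiter-Fluor viability read (Ex 405/Em 525), then BugLite luciferase luminescence = Nrf2 activity.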
Nrf2 ARE act = Nrf2 pathway activation; AREc32 ARE-luciferase reporter (MCF7-derived line), luminescence, 24 h; Potency, µM (titrated, usually from 46.1 µM), usual class: activators; 410,000 tested, 0.31% active; AID 624171; note: nearly all actives have a fitted effect of over 65% in size
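Cells of the AREc32 ARE-luciferase line are plated in OPTI-MEM containing 5% FBS and left overnight at 37 deg C. Compounds are pinned in, incubation continues 24 hr, and firefly luciferase signal is then measured.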
IL-2 act = activates IL-2 in a cell-based reporter assay; IL-2 activation reporter assay, cell-based qHTS; stimulated with anti-CD3/CD4/CD28 beads; in transgenic mouse T cells; activation, % (series mostly up to about 46 µM); 360,000 tested, 0.065% active; in the data active = activation above about 50%; inconclusive = mostly about 30% to 49%
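Unstimulated transgenic mouse T cells, 750 per well, received compound and, after 60 minutes, anti-CD3/anti-CD4 bead plus anti-CD28 stimulation. EGFP and DsRed were quantified after 18 hours.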
BRCA1 expr act = increases BRCA1 expression; MCF7-BRCA1-FFLuc reporter, luminescence, 48 h; response scale: scaled: vehicle 0%, 10 µM genistein 100%; Potency, µM (highest dose often 46.1 µM), usual class: activators; 380,000 tested, 1.1% active; AID 624202; note: nearly all actives have a fitted effect of over 80% in size
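MCF7-BRCA1-FFLuc cells, 2000/well in phenol-red-free MEM, attached 2 h then treated 48 h at 37 C. Luciferase luminescence read 15 min after reagent; normalized to genistein maximum activation (10microM) and DMSO, concentration-response fitted.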
A549 tox-1 = counter-screen for Nrf2 inhibitors: cytotoxicity in A549 cells. A549 ARE-Fluc cells, CellTiter-Fluor viability, 18-24 h. Potency, µM (titrated, usually from 46 µM), most hits filed as inhibitors. 390,000 tested, 0.16% active. AID 504648
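A549 ARE-Fluc cells in 5% FBS OPTI-MEM, 5000 cells/well, rested 2 h then exposed to compounds in concentration-response for 18-24 h at 37 °C. Viability by CellTiter-Fluor fluorescence (Ex 405/Em 525) after 30 min; luciferase luminescence (BugLite, 15 min, RT) read afterwards.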
p53 reactivator = restores transcriptional activity of mutant p53 | H1299 p53-A138V BP100-luciferase reporter, luminescence, 24 h | Potency, µM (top dose mostly 92.2 µM), most hits filed as activators | 320,000 tested, 0.063% active | AID 504706; note: nearly all actives have a fitted effect of over 45% in size
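p53-null H1299 cells stably carrying temperature-sensitive p53-A138V and a BP100-luciferase reporter were pinned with compounds (4-point, 1:5 series) and held 24 hrs at 37 deg C. Luminescence was read 10 min after detection reagent.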
FLuc enzyme inh = firefly luciferase inhibition, Nrf2 hit validation; Potency, µM (series often up to 57.5 µM), hits mostly inhibitors; purified firefly luciferase, luminescence inhibition; shares compounds with Nrf2 block; 1,400 tested, 4% active; note: nearly all actives have a fitted effect of over 65% in size
Target sequence (P08659 whole entry, looked up): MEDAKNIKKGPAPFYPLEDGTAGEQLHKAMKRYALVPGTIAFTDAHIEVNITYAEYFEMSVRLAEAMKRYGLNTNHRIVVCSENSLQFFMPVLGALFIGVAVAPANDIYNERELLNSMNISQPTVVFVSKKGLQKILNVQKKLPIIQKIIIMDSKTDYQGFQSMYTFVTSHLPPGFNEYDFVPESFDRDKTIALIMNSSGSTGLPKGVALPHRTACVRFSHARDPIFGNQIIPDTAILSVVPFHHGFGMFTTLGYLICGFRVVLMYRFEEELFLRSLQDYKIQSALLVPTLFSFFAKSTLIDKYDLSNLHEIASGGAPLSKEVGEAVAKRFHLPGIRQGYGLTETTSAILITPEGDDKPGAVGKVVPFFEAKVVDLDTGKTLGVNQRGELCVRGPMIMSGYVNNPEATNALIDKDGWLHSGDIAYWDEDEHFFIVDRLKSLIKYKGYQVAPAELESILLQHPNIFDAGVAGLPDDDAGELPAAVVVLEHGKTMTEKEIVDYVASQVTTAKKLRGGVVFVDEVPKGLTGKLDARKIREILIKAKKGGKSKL
A549 tox-2 = toxic to A549 ARE-Fluc cells in Nrf2 counterscreen; shares compounds with Nrf2 block; A549 ARE-Fluc cells, cytotoxicity counterscreen; Potency, µM (series often up to 46.1 µM), actives largely listed as inhibitors; 1,400 tested, 2% active;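 note: cells exposed to compounds for 18 to 24 hours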
ARE-Fluc inh = confirmation of Nrf2 inhibitors in A549 ARE reporter cells. shares compounds with Nrf2 block. 1,400 tested, 74% active. Potency, µM (top dose mostly 46.1 µM), usual class: inhibitors. A549 ARE-firefly luciferase reporter, luminescence; note: nearly all actives have a fitted effect of over 65% in size
A number is an active result; [ ] = dose if it differs, or a comment. Sampled rows, rich in hits. Any-hit rate of the full collection: about 3.2%. Unless noted, calls come from the whole dose curve; as a rule, active = well fitted curve in the direction sought with a large enough effect; inconclusive = small, poorly fitted or top-dose-only effect, or another doubt; inactive = no such curve, though single readings can be large; an effect the other way counts as inactive or inconclusive.

What do the screens show for `O=C(Nc1cccc(Cl)c1)c1ccc(S(=O)(=O)NCC2CCCO2)cc1` (centres undefined)?
Nrf2 block: 4.6µM; Nrf2 ARE act: inactive; IL-2 act: inactive; BRCA1 expr act: inactive; A549 tox-1: inactive; p53 reactivator: inactive; FLuc enzyme inh: inactive; A549 tox-2: inactive; ARE-Fluc inh: 13µM

What do the screens show for `c1nc(NCC2CCCO2)c2[nH]cnc2n1` (centres undefined)?
Nrf2 ARE act: inactive; IL-2 act: inactive; BRCA1 expr act: inactive; A549 tox-1: inactive

Results for CCCC(c1nnnn1CS(=O)(=O)c1ccc(C)cc1)N1CCN(c2ccccc2)CC1 (centres undefined) ?
Nrf2 block: inactive; Nrf2 ARE act: inactive; IL-2 act: inactive; BRCA1 expr act: inactive; A549 tox-1: inactive; p53 reactivator: inactive

Results for Cc1cc(=O)c2cc(C(=O)Nc3ccc(C)c(C)c3)ccc2[nH]1 ?
Nrf2 block: inactive; Nrf2 ARE act: inactive; A549 tox-1: inactive

Results for COc1ccc(C(=O)Oc2cc(N)n(S(=O)(=O)c3ccc(C)cc3)n2)cc1 ?
Nrf2 block: 7.3µM; Nrf2 ARE act: inactive; IL-2 act: inactive; BRCA1 expr act: inactive; A549 tox-1: inactive; p53 reactivator: inactive; FLuc enzyme inh: inactive; A549 tox-2: inactive; ARE-Fluc inh: 2.1µM

How did Cc1ccccc1-n1ncc2c(SCC(=O)NC3CCCC3)ncnc21 do in these assays?
Nrf2 block: 8.2µM; Nrf2 ARE act: inactive; IL-2 act: inactive; BRCA1 expr act: inactive; A549 tox-1: inactive; p53 reactivator: inactive; FLuc enzyme inh: inactive; A549 tox-2: inactive; ARE-Fluc inh: 15µM

What do the screens show for `Cn1c(=O)oc2cc(S(=O)(=O)Nc3cccc(F)c3)ccc21`?
Nrf2 block: inactive; Nrf2 ARE act: inactive; IL-2 act: inactive; BRCA1 expr act: inactive; A549 tox-1: inactive; p53 reactivator: inactive

What do the screens show for `CCCCOc1ncnc2c1[nH]c1ccc(OCC)cc12`?
Nrf2 block: inactive; Nrf2 ARE act: inactive; IL-2 act: inactive; BRCA1 expr act: inactive; A549 tox-1: inactive; p53 reactivator: inactive

How did O=C(CNC(=O)c1ccccc1)N/N=C/c1ccc([N+](=O)[O-])o1 do in these assays?
Nrf2 block: inconclusive; Nrf2 ARE act: inactive; IL-2 act: inactive; BRCA1 expr act: inactive; A549 tox-1: inconclusive; p53 reactivator: inactive

What do the screens show for `COc1cccc(C2C(C(N)=O)=C(C)Nc3ncnn32)c1` (centres undefined)?
Nrf2 block: inactive; Nrf2 ARE act: inactive; BRCA1 expr act: inactive; A549 tox-1: inactive

What do the screens show for `O=C(Nc1cccc(F)c1)C1CCN(S(=O)(=O)c2cccc3nsnc23)CC1`?
Nrf2 block: 0.0082µM; Nrf2 ARE act: inactive; A549 tox-1: inactive; FLuc enzyme inh: inactive; A549 tox-2: inactive; ARE-Fluc inh: inactive

Results for NC(=O)c1ccccc1OCC(=O)N1CCC(Cc2ccccc2)CC1 ?
Nrf2 block: 5.2µM; Nrf2 ARE act: inactive; IL-2 act: inactive; BRCA1 expr act: inactive; A549 tox-1: inactive; p53 reactivator: inactive; FLuc enzyme inh: inactive; A549 tox-2: inactive; ARE-Fluc inh: 8.2µM

What do the screens show for `O=C(Nc1ccc2nc3ccccc3nc2c1)c1ccc(Br)cc1`?
Nrf2 block: inconclusive; Nrf2 ARE act: inactive; IL-2 act: inactive; BRCA1 expr act: inconclusive; A549 tox-1: inactive; p53 reactivator: inactive

How did CCOC(=O)c1sc2nc(C)nc(NCc3ccc(F)cc3)c2c1C do in these assays?
Nrf2 block: inconclusive; Nrf2 ARE act: inactive; IL-2 act: inactive; BRCA1 expr act: inactive; A549 tox-1: inactive; p53 reactivator: inactive

What do the screens show for `CC(=O)N1c2ccc(S(=O)(=O)N3CCC(C(=O)Nc4cccc(C(F)(F)F)c4)CC3)cc2CC1C` (centres undefined)?
Nrf2 block: 4.6µM; Nrf2 ARE act: inactive; IL-2 act: inactive; BRCA1 expr act: inactive; A549 tox-1: inactive; p53 reactivator: inactive; FLuc enzyme inh: inactive; A549 tox-2: inactive; ARE-Fluc inh: 12µM

What do the screens show for `N=c1c2c(n(Cc3ccccc3)c3c1CCC3)CCC2`?
Nrf2 block: 1.5µM; Nrf2 ARE act: inactive; IL-2 act: inactive; BRCA1 expr act: inactive; A549 tox-1: inconclusive; p53 reactivator: inactive; FLuc enzyme inh: inactive; A549 tox-2: inactive; ARE-Fluc inh: inconclusive

How did CCCCCn1c2c(c(=N)c3ccccc31)CCC2 do in these assays?
Nrf2 block: 2.6µM; Nrf2 ARE act: inactive; IL-2 act: inactive; BRCA1 expr act: inactive; A549 tox-1: inactive; p53 reactivator: inactive; FLuc enzyme inh: inactive; A549 tox-2: inactive; ARE-Fluc inh: 4.1µM

Results for CC(Sc1nc2ccccc2c(=O)n1C)C(=O)Nc1ccc2c(c1)OCCO2 (centres undefined) ?
Nrf2 block: 5.2µM; Nrf2 ARE act: inactive; IL-2 act: inactive; BRCA1 expr act: inactive; A549 tox-1: inactive; p53 reactivator: inactive; FLuc enzyme inh: inactive; A549 tox-2: inactive; ARE-Fluc inh: inconclusive

What do the screens show for `COc1ccc(-c2noc(CCC(=O)NC3CCCCCC3)n2)cc1`?
Nrf2 block: inactive; Nrf2 ARE act: inactive; IL-2 act: inactive; BRCA1 expr act: inactive; A549 tox-1: inactive; p53 reactivator: inactive

What do the screens show for `O=C(Nc1cccnc1)c1ccc(-c2ccccc2)cc1`?
Nrf2 block: inactive; Nrf2 ARE act: inactive; IL-2 act: inactive; BRCA1 expr act: inactive; A549 tox-1: inactive; p53 reactivator: inactive

How did CC(=O)c1cccc(NS(=O)(=O)c2ccc(C(=O)Nc3ccccc3)cc2)c1 do in these assays?
Nrf2 block: 7.3µM; Nrf2 ARE act: inactive; IL-2 act: inactive; BRCA1 expr act: inactive; A549 tox-1: inactive; p53 reactivator: inactive; FLuc enzyme inh: inactive; A549 tox-2: inactive; ARE-Fluc inh: 4.1µM

How did COc1ccc(N(C(C)C(=O)N2CCC(Cc3ccccc3)CC2)S(C)(=O)=O)cc1 (centres undefined) do in these assays?
Nrf2 block: 6.5µM; Nrf2 ARE act: inactive; IL-2 act: inactive; BRCA1 expr act: inactive; A549 tox-1: inactive; p53 reactivator: inactive; FLuc enzyme inh: inactive; A549 tox-2: inactive; ARE-Fluc inh: 18µM
